ELG1 repair inh – ELG1-dependent DNA repair inhibition; 2.3% of 330,000 active; HEK293T ELG1-luciferase reporter, luminescence, 16 h; DNA damage induced by 5-fluorouridine; Potency, µM (highest dose often 46.1 µM), without a hit: at the top dose activity change, negative = inhibition, actives largely listed as inhibitors; AID 504467; further: potency means the concentration at half of the fitted maximal effect; nearly all actives have a fitted effect of over 55% in size
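Quantitative HTS, concentration-response format. 2,000 cells/well co-treated with 5-fluorouridine and compound, 16 hr in 5% CO2 at 37 °C; ONE-Glo luminescence read after 30 min.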
DT40 TDP1 CPT – DT40-hTDP1 cell growth loss with CPT; chicken DT40 Tdp1-/-;hTDP1 cells + 20 nM CPT, ATP luminescence, 48 h; AID 686979; 12% of 420,000 active; Potency, µM (titrated, usually from 46.2 µM), without a hit: at the top dose activity change, negative = growth inhibition, actives largely listed as inhibitors; further: potency means the concentration at half of the fitted maximal effect; nearly all actives have a fitted effect of over 55% in size
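Cell growth measured by CellTiter-Glo luminescence after a minimum 48 h, 37 C compound exposure with 20 nM CPT in Tdp1-knockout DT40 cells stably expressing hTDP1, seeded 400/well; qHTS titration format.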
IL-1B inflam inh – inhibitors of inflammasome signaling (IL-1 beta secretion). THP-1 LPS/ATP IL-1B secretion, AlphaLISA, 16 h; hits give low values. 4.7% of 360,000 active. activity change, % at 57.5 µM; in the data active means activity change below about -50%; inconclusive means mostly about -30% to -49%
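THP-1 cells pretreated 1 hr with compounds (up to 57.5 uM final), then stimulated with LPS (250 ng/mL final) plus ATP (1.25 mM final); secreted IL-1B measured by AlphaLISA after 16 hr, decreased signal indicating inhibition.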
Gal4-VP16 FLuc – inhibits Gal4-VP16 luciferase reporter, ROR gamma counter-screen | Potency, µM (series often up to 53.6 µM), for inactives: top-dose activity, negative = inhibition, actives largely listed as inhibitors | AID 2546 | Drosophila S2 Gal4-VP16 UAS-luciferase, luminescence, 20 h | 3.5% of 310,000 active;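 further: Gal4-VP16 expression switched on by copper sulfate through the metallothionein promoter; potency means the concentration at half of the fitted maximal effect; nearly all actives have a fitted effect of over 50% in size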
TDP1 cell noCPT – qHTS for Inhibitors of human tyrosyl-DNA phosphodiesterase 1 (TDP1): qHTS in cells in absence of CPT | DT40 Tdp1-/- hTDP1 cells, no CPT, ATP luminescence, 48 h | Potency, µM (series often up to 46.2 µM), without a hit: at the top dose activity change, negative = growth inhibition, most hits filed as inhibitors | 15% of 420,000 active | AID 686978, 2013; further: potency means the concentration at half of the fitted maximal effect; nearly all actives have a fitted effect of over 55% in size
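A cellular qHTS used chicken DT40 cells lacking endogenous Tdp1 but carrying stably transfected human TDP1. Compounds were applied without camptothecin, and cell growth kinetics were judged by ATP-dependent luminescence after ≥48 hr.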
RORg inh – ROR gamma (mouse) transcription inhibition. Drosophila S2 Gal4-RORgamma UAS-luciferase reporter, 20 h. Potency, µM (top dose mostly 53.6 µM), without a hit: top-dose activity change, negative = inhibition, hits mostly inhibitors. 5.4% of 310,000 active. AID 2551; further: potency means the concentration at half of the fitted maximal effect; nearly all actives have a fitted effect of over 60% in size
Target sequence (P51450 whole entry, looked up, the tested form may be a part): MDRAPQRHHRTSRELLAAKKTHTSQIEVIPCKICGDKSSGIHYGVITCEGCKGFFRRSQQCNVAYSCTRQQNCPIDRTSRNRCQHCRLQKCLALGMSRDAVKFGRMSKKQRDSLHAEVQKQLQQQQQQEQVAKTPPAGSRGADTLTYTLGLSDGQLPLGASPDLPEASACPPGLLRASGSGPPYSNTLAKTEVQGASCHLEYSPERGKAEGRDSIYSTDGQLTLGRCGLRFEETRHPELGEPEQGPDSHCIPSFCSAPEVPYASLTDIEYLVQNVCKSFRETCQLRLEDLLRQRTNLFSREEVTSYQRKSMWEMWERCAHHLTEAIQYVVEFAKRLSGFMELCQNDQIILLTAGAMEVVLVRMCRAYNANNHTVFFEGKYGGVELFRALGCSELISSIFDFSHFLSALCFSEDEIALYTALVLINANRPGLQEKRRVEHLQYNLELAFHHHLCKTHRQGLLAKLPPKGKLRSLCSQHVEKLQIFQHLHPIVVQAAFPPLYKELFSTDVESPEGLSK
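Schneider cells (Drosophila), stable Gal4 DBD–ROR gamma + UAS-luc; 1 hr cmpd preincubation; Cu2+ induction 700 uM final; 20 hr ambient; luminescence.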
ELG1 FLuc counter – luciferase inhibition in cell-free luciferin readout for ELG1 hits; AID 624247; 3% of 350 active; Potency, µM (titrated, usually from 46.1 µM), for the others: at the highest dose activity change, negative = inhibition, actives largely listed as inhibitors; shares compounds with ELG1 repair inh; cell-free firefly luciferase luminescence counter-screen, ViewLux; further: potency means the concentration at half of the fitted maximal effect
ELG1 Luc conf – inhibits ELG1-dependent DNA repair in HEK293T cells, confirmed; shares compounds with ELG1 repair inh; HEK293T ELG1-luciferase levels, luminescence; cells co-treated with 5-fluorouridine; Potency, µM (top dose mostly 46.1 µM), for inactives: at the top dose activity change, negative = inhibition, usual class: inhibitors; 68% of 670 active; AID 624248; further: potency means the concentration at half of the fitted maximal effect; nearly all actives have a fitted effect of over 55% in size
ELG1 MMS Luc – confirmation of human ELG1 repair inhibitors, MMS stimulated | Potency, µM (doses to about 46.1 µM), inactives show top-dose activity change, negative = inhibition, hits mostly inhibitors | shares compounds with ELG1 repair inh | AID 624249 | HEK293T luciferase-tagged ELG1 level, MMS stimulated | 53% of 670 active; further: potency means the concentration at half of the fitted maximal effect; nearly all actives have a fitted effect of over 60% in size
ELG1 5-FU – confirmation of ELG1 repair inhibitors: viability with 5FU. shares compounds with ELG1 repair inh. cell viability with 5-FU, ELG1-dependent repair. AID 624250. Potency, µM (doses to about 46.1 µM), for inactives: at the top dose activity change, negative = viability loss, usual class: cytotoxic. 670 tested, under 10 active;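 further: ELG1-luc HEK293T cells cotreated with 5-fluorouridine at 10 µM final; potency means the concentration at half of the fitted maximal effect; viability measured 16 h after compound addition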
ELG1 MMS viab – confirmation of ELG1 repair inhibitors: viability with MMS | Cell viability with MMS, ELG1-dependent DNA repair | AID 624251 | shares compounds with ELG1 repair inh | Potency, µM (top dose mostly 46.1 µM), for the others: top-dose activity change, negative = viability loss, usual class: cytotoxic | 33% of 670 active;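 further: ELG1-luc HEK293T cells co-treated with 10 µM MMS; potency means the concentration at half of the fitted maximal effect; viability read 16 h after compound addition; nearly all actives have a fitted effect of over 60% in size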
ELG1 unstim viab – unstimulated viability counter-screen for ELG1 repair hits | 8% of 900 active | Potency, µM (series often up to 45.9 µM), for inactives: top-dose activity change, negative = loss of viability, hits mostly cytotoxic | shares compounds with ELG1 repair inh | cell viability counter-screen, unstimulated, luminescence;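 further: potency means the concentration at half of the fitted maximal effect; compound exposure lasted 16 hours before reading; nearly all actives have a fitted effect of over 55% in size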
FLuc enzyme – firefly luciferase inhibition counter-screen | Potency, µM (series often up to 57.5 µM), inactives show top-dose activity, negative = inhibition, most hits filed as inhibitors | purified firefly luciferase, luminescence counter-screen | 10% of 350 active | shares compounds with ELG1 repair inh; further: potency means the concentration at half of the fitted maximal effect
The depositor's hits bear a star; ? = inconclusive; . = no result shown; ! = repeats disagree; [ ] = dose if it differs, or a comment. Shown are actives, neighbours in structure and some others; about 21% of the full set was active somewhere. Unless noted, the call rests on the fitted dose curve; in most records, active means well fitted curve in the direction sought with a large enough effect; inconclusive means small, poorly fitted or top-dose-only effect, or another doubt; inactive means no such curve, though single readings can be large; an effect the other way counts as inactive or inconclusive. On the % scale 0 is the no-effect control and ±100 the full control effect.

SMILES	ELG1 repair inh	DT40 TDP1 CPT	IL-1B inflam inh	Gal4-VP16 FLuc	TDP1 cell noCPT	RORg inh	ELG1 Luc conf	ELG1 MMS Luc	ELG1 5-FU	ELG1 MMS viab	ELG1 unstim viab	others
O=C1COc2ccc(C(=O)COC(=O)/C=C/c3cccc(F)c3)cc2N1	1.83µM*	-25.0%	-18.2	-26.6%	4.6%	3.4%	4.99µM*	16.9%	14.1%	-13.6%	-12.2%
COc1ccc(S(=O)(=O)N(C)C)cc1NCC(=O)Nc1ccc(F)cc1F	-4.0%	-2.9%	10.1	-14.6%	?	29.9%	.	.	.	.	.
O=C1Nc2ccccc2Oc2cc([N+](=O)[O-])ccc21	?	?	-16.1	-0.7%	?	-24.4%	.	.	.	.	.
CCOc1ccc(-n2nc(CO)c(C(=O)NCC(C)O)n2)cc1 (configuration not stated)	.	11.5%	.	.	6.3%	.	.	.	.	.	.
Cc1cc(Cl)ccc1NC(=O)CN1C(=O)NC2(CCCc3ccccc32)C1=O (configuration not stated)	-0.7%	?	-7.4	.	?	.	.	.	.	.	.
C=CCNC(=S)Nc1ccc2nc(C)oc2c1	0.0%	-8.5%	-9.3	-11.8%	?	-16.3%	.	.	.	.	.
c1nc(CCO[C@H]2CCCCO2)cc2cc3c(cc12)OCO3	?	?	6.9	.	?	.	.	.	.	.	-4.3%	ELG1 FLuc counter=-39.3%;FLuc enzyme=0.651µM*
COc1cc(NC(=O)C2CCC(CNc3c(N4CCCCC4)c(=O)c3=O)CC2)cc(OC)c1 (configuration not stated)	?	-7.7%	-7.1	1.5%	?	27.7%	11.2µM*	-7.7%	?	-16.3%	?	ELG1 FLuc counter=-8.8%;FLuc enzyme=-5.6%
Cn1ncc(Br)c1C(=O)N/N=C/c1cccc(OC2CSC2)c1	4.11µM*	-12.3%	5.1	-15.8%	?	-6.5%	-7.3%	5.9%	-6.3%	?	-10.5%
CCOC(=O)N1CCC(NC(=O)C2CCCN(Cc3nc(-c4ccc(CC)cc4)oc3C)C2)CC1 (configuration not stated)	2.31µM*	2.91µM*	-9.0	?	1.46µM*	17.2%	7.92µM*	2.5µM*	4.1%	3.15µM*	?	ELG1 FLuc counter=-1.6%;FLuc enzyme=0.9%
COc1ccc(C(=O)N2CCc3cc(OC)c(OC)cc3C2c2ccc(OC)c(OC)c2)cc1OC (configuration not stated)	3.66µM*	2.9%	-2.8	-2.5%	?	-35.9%	?	15.4%	?	-12.8%	-19.0%
CCn1c(=O)n(CC)c2cc(S(=O)(=O)N3CCC(c4ccccc4)CC3)ccc21	?	?	13.2	-1.8%	?	41.7%	.	.	.	.	?	ELG1 FLuc counter=-11.8%;FLuc enzyme=-3.1%
COc1ccc2c(CNC3CCCCCC3)c(C(=O)O)n(Cc3cccc(F)c3)c2c1	.	-5.0%	.	.	?	.	.	.	.	.	.
S=c1[nH]nc(C2CCCCC2)n1/N=C/c1ccncc1	1.16µM*	?	-15.2	-13.9%	?	?	2.5µM*	11.2µM*	-3.3%	-4.5%	-3.8%
CCOc1cc2c(cc1OCC)C(CC(=O)O)N(C(=O)Nc1ccc(Br)c(C)c1)CC2 (configuration not stated)	.	-11.6%	.	.	?	.	.	.	.	.	.
CC(=O)Nc1ccc(-c2csc(NCc3ccco3)n2)cc1	?	-13.2%	-21.6	?	-24.8%	?	.	.	.	.	.
OC[C@@H]1CN(Cc2ccccc2)C[C@H](n2cnc3c(N4CCCC4)ncnc32)O1	.	-26.4%	8.4	.	-25.5%	.	.	.	.	.	.
O=C(NC1=NCCS1)c1ccccc1	?	13.2%	7.1	6.2%	2.7%	-12.0%	.	.	.	.	.
CCCCCCCCCCCCCCCCCCOP(=O)([O-])OC1CC[N+](C)(C)CC1	.	4.5%[21.1 µM]	.	.	6.2%[21.1 µM]	.	.	.	.	.	.
COc1ccc(N(C)C(=O)c2cn(CC(C)C)c(=O)c3cc(OC)c(OC)cc23)c(OC)c1	1.46µM*	?	-28.3	-0.9%	-25.5%	20.3%	1.77µM*	-17.3%	?	-0.8%	?	ELG1 FLuc counter=5.5%;FLuc enzyme=6.1%
CN1C(=O)c2ccc(NC(=O)c3ccc(N4CCCCC4)c([N+](=O)[O-])c3)cc2C1=O	3.66µM*	23.1µM*	28.8	-1.8%	?	35.5%	14.1µM*	14.1µM*	?	?	-18.0%

Bioassay records as filed in PubChem BioAssay.
